This is a sample that favours compounds with a hit; in the whole collection about 2.3% have one here.
M1 PAM parental = M1 PAM counterscreen hit in parental CHO-K1 cells; 360,000 compounds, 0.02% hits; AID 602247; activation, % at 3 µM; ATP EC20, Fluo-8 calcium fluorescence; 0% at ATP EC20, 100% at ATP max;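 active = activation above the run cutoff, the mean activation of all test compounds plus 3 SD, cut at about 40% in these data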;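 also: peak over basal fluorescence ratio in a 140 s read after ATP addition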
M1 ag parental = counter-screen for M1 agonists: effect in parental CHO-K1 cells | Fluo-8 calcium fluorescence; scaled to maximal ATP response, vehicle zero | activation, % at 3 µM | 360,000 compounds, 0.48% hits; in the data active = activation above about 15%;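 also: untransfected CHO-K1 host cells lacking M1 receptor as counterscreen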
CHRM1 antagonist = antagonists of human M1 muscarinic receptor | CHO-K1 hM1, Fluo-8 calcium fluorescence, ACh EC80 antagonist | AID 588852 | inhibition, % at 3 µM | 360,000 compounds, 1.3% hits;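 active = percent inhibition above its own plate's cutoff, namely the mean of that plate's compound wells plus 3 SD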;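 also: peak over basal fluorescence ratio during 140 s after agonist addition; 0% = ACh EC80 plus DMSO and 100% = DMSO alone without agonist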
Target sequence (P11229 whole entry, looked up): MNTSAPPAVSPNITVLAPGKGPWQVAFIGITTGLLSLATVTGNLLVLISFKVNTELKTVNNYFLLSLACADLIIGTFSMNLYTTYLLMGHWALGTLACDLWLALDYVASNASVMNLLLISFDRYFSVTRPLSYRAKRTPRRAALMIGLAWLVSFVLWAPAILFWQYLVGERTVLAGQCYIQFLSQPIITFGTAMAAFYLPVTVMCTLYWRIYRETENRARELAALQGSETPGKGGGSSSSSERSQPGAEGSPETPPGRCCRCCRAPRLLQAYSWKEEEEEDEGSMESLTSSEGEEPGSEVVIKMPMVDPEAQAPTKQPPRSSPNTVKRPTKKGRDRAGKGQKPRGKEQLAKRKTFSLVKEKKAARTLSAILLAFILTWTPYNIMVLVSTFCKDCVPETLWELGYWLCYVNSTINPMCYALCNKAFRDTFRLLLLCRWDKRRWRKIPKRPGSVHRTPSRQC
CHO-K1 Ca antag = M1 antagonist counterscreen hit in parental CHO-K1 cells; ATP-induced calcium, Fluo-8 fluorescence; inhibition, % at 3 µM; 360,000 compounds, 0.6% hits; AID 602250;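 active = inhibition above a per-plate cutoff, the plate's mean sample inhibition plus 3 SD, cut at about 24% in these data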;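 also: 0% = DMSO plus EC80 ATP and 100% = DMSO alone without ATP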
M1 PAM = human CHRM1 positive allosteric modulation | P11229 | CHO-K1 hM1, Fluo-8 calcium fluorescence, ACh EC20; 0% = ACh EC20, 100% = maximal ACh | activation, % at 3 µM | 360,000 compounds, 0.088% hits; in the data active = activation above about 19%, passing the limit was not always enough
M1 ag = agonists of human M1 muscarinic receptor; P11229; CHO-K1 hM1, Fluo-8 calcium fluorescence, agonist mode; 0% DMSO, 100% acetylcholine EC100; activation, % at 3 µM; 360,000 compounds, 0.33% hits; AID 588814;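 active = activation above the run's mean compound activation plus 3 SD, cut at about 16% in these data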;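 also: peak over basal fluorescence ratio within a 140 s kinetic read after compound addition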
The depositor's hits bear a star; ! = not active in a repeat.

SMILES | M1 PAM parental | M1 ag parental | CHRM1 antagonist | CHO-K1 Ca antag | M1 PAM | M1 ag
CN(Cc1ccccc1)CC1CCCN(CCc2ccccc2F)C1 (stereo unspecified) | 0 | 0 | 11 | -9 | -14 | -9
Cc1ccc(C(=O)OCC(=O)NC2CCCCC2)s1 | 16 | 0 | -1 | -10 | 3 | -6
O=C1CC(O)(C(F)(F)F)Oc2c1ccc1ccccc21 (stereo unspecified) | 3 | 28* | 3 | -1 | -6 | 6
CC(C)(C)c1cc(Cl)ccc1OCCOCCN1CCCC1 | -7 | 4 | 3 | 0 | 1 | -6
O=C(Nc1nnc(-c2ccc3c(c2)CCCC3)o1)C1COc2ccccc2O1 (stereo unspecified) | -10 | -1 | 3 | 25* | -4 | -4
CCOc1ccccc1N1CCN(CC(O)COC2CCCc3ccccc32)CC1 (stereo unspecified) | -1 | 6 | 48* | -13 | -31 | -11
COc1cc(C2C=C(c3cccs3)Nc3ncnn32)cc(OC)c1OC (stereo unspecified) | -2 | 20* | 8 | 4 | -2 | 12
C=CCOc1ccc(/C=C\c2nc(O)c([N+](=O)[O-])c(=O)[nH]2)cc1OCC | 1 | 1 | -3 | -9 | 27* | -4
COc1ccc(C(=O)C2CCCN(Cc3cnc(N4CCOCC4)s3)C2)cc1F (stereo unspecified) | 15 | 29* | -16 | -5 | 0 | 0
Clc1ccc(CCNc2ncnc3nc[nH]c23)cc1 | -3 | 13 | 30* | 30* | -21 | 6
O=[N+]([O-])c1ccc(S(=O)(=O)NCCc2cn3ccccc3n2)cc1 | 8 | 0 | -27 | -4 | 28* | -1
CC1=C/C(=C\C=C(C#N)C#N)N(C)c2ccccc21 | 2 | 27* | 11 | 4 | -6 | 22*
O=C(C(=O)N1CCOCC1)c1cn(CCOc2ccccc2)c2ccccc12 | 5 | 5 | -1 | -5 | 3 | -7
COc1ccccc1C(NC(=O)C1CCCCC1)c1c(O)ccc2ccccc12 (stereo unspecified) | 16 | 20* | 5 | 3 | -4 | -5
O=c1[nH]c(=S)[nH]c2c1C(c1ccc(Cl)cc1)OC(C1CCCCC1)C2 (stereo unspecified) | 9 | 0 | -33 | -14 | -1 | -2
O=S1c2ccccc2Nc2ccccc21 | 9 | 0 | 1 | -11 | 27* | -5
Nc1nc(-c2nc3ccccc3[nH]2)cs1 | -8 | 0 | 5 | 32* | 0 | -3
COc1ccc2cc1Oc1ccc(cc1)C[C@H]1c3cc(c(OC)cc3CCN1C)Oc1c(OC)c(OC)cc3c1[C@H](C2)N(C)CC3 | 13 | 2 | 91* | 0 | -25 | -7
CC(C)(C)Cc1c(-c2ccc(C#N)cc2)nc2c(Cl)cc(C(F)(F)F)cn12 | 17 | 0 | -28 | -27 | 6 | -2
CCN(CC)C(=O)C1CCCN(C(=O)CCn2nnnc2CN2CCOCC2)C1 (stereo unspecified) | 0 | 0 | -14 | 1 | 9 | -3
Clc1ccccc1OCCN1CCC(Cc2ccccc2)CC1 | 24 | 4 | 30* | -18 | -14 | -3
COc1cccc(Cl)c1NC(=O)N1CCN(c2cc(C)nc3ccccc23)CC1 | 15 | 0 | -8 | -27 | 0 | -9
COC(=O)C1=C(C)N(Cc2ccco2)C(=O)/C1=C\c1ccc([N+](=O)[O-])cc1 | 19 | 17* | 20 | 8 | -3 | 4
CCC(C)C(NS(=O)(=O)c1ccc(C)cc1)C(=O)Oc1ccc2c3c(c(=O)oc2c1)CCC3 (stereo unspecified) | 49* | 4 | -19 | -27 | -8 | -4
CCCC/C=C/C(NC(=O)c1ccc(-c2ccccc2)cc1)c1ccccc1 (stereo unspecified) | -3 | 0 | 3 | -4 | -3 | -4
SMILES | M1 PAM parental | M1 ag parental | CHRM1 antagonist | CHO-K1 Ca antag | M1 PAM | M1 ag
COc1ccccc1NC(=O)N1c2ccc(F)cc2CCC1C (stereo unspecified) | -9 | 0 | 17 | 24* | -4 | -2
O=S(=O)(Nc1cccnc1)c1ccccc1 | 8 | 0 | -12 | -6 | 13 | -6
CN(CC(=O)Nc1ccc(Cl)cc1)C(=O)C1CCCC1 | -8 | 1 | -8 | -1 | 6 | 1
Cc1cccc(C(=O)NC(=S)NNC(=O)c2ccccc2Cl)c1 | -4 | 71* | 27 | 3 | -25 | 91*
Cc1cc(N2CCCCCC2)nc(-c2ccccc2O)n1 | 9 | 0 | 11 | -8 | -9 | -5
COc1ccc(-n2nc(C(=O)NCC(=O)Nc3cc(OC)c(OC)c(OC)c3)c3ccccc3c2=O)cc1OC | 6 | 8 | 30* | 1 | -11 | 0
c1csc(CCNc2ncnc3sc4c(c23)CCC4)c1 | -12 | 7 | 33* | 18 | -18 | 2
CC(C)(C)OC(=O)N1CCC[C@H]1C(=O)N/N=C/c1cccc2nccnc12 | 8 | 1 | 0 | -2 | 6 | -2
COc1ccc(CCNC(=O)CN2c3cccc4cccc(c34)S2(=O)=O)cc1OC | -3 | 1 | -21 | 1 | 11 | 0
Cc1onc(-c2ccccc2)c1NC(=O)Nc1ccc(OC(F)F)cc1 | -6 | 25* | 1 | 10 | -3 | -1
Cc1ccccc1N(C=O)c1ccccc1C | 26 | 0 | -12 | -20 | 2 | -3
CC(=O)c1cccc(CN(C)CC2CCCN(CCc3ccccc3C)C2)c1 (stereo unspecified) | 3 | 0 | 100* | 3 | -27 | -9
CN(C(=O)c1cccc(C#CC(C)(C)O)c1)C1CCCN(Cc2ccccc2F)C1 (stereo unspecified) | 9 | 1 | -14 | -6 | 5 | -9
COc1cc(-c2noc(C)c2-c2ccc3[nH]ccc3c2)cc(OC)c1OC | 2 | 2 | 7 | -11 | 3 | -2
O=C(COc1cccnc1[N+](=O)[O-])Nc1ccc2c(c1)OC(F)(F)O2 | 22 | 4 | 50* | -1 | -26 | -8
CCCNC(=O)c1cc(C2CCCCN2C(=O)OCC(C)C)on1 (stereo unspecified) | -12 | 0 | 42* | 5 | -20 | -9
CC(C)N1CCCC(C)(C(=O)Nc2ccccc2)C1 (stereo unspecified) | 14 | 1 | 4 | -10 | 2 | -3
CCOc1ccc(NC(=S)NCc2ccco2)cc1 | 16 | 17* | 11 | 14 | -6 | -8
COc1ccc(CCNCCC(c2ccccc2)c2ccccc2)cc1OC | 4 | 2 | 30 | 10 | -24 | -3
Cn1c(=O)oc2cc(S(=O)(=O)N3CCCC(C(=O)NCc4cccs4)C3)ccc21 (stereo unspecified) | -10 | 0 | -7 | 27* | 1 | -7

Bioassay records: PubChem, The Scripps Research Institute Molecular Screening Center
